Results taken from PubChem BioAssay AID434927 (Sanford-Burnham Center for Chemical Genomics, 2010).
Active and inactive are the calls of the source.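 Rule for the calls: active = inhibition above about 23% in any of six single-dose repeats (limit read from the data); inactive = the rest.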

Target: Intestinal-type alkaline phosphatase (Homo sapiens) (UniProt P09923)
Assay: human IAP inhibitors, confirmation, biochemical, luminescence, single concentration, uHTS hits (AID 434927);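 note: plate controls were DMSO wells with enzyme for no effect and wells lacking enzyme for full effect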
Settings: purified human IAP, CDP-Star luminescence, 30 min; at 8.3 µM; hits give high values

Chain of Intestinal-type alkaline phosphatase (Homo sapiens) (P09923 whole entry, looked up): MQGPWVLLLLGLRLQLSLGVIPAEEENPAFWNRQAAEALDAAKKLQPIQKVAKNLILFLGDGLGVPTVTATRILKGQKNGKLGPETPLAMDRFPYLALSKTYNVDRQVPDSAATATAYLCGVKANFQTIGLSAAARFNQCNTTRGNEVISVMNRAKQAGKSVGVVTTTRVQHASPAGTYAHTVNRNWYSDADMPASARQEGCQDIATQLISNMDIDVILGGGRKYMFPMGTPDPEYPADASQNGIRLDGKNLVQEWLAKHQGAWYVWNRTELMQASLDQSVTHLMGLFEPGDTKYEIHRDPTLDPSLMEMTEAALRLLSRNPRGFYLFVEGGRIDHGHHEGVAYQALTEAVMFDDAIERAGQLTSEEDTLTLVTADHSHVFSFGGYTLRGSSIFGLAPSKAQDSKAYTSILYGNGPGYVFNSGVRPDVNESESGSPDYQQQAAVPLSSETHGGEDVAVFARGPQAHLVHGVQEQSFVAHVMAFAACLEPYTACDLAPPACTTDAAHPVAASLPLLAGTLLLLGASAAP

inhibition, inactive:
CCOc1ccc(/C=N/NC(=O)c2[nH]ncc2Br)c(O)c1 -294%
O=Nc1[nH]c(=O)c(/C=C(\O)c2ccccc2)nc1NO -84.9%
c1ccc(-c2cccc(-c3ccccn3)n2)nc1 -113%
O=C(NC1CCCCCC1)c1ccc(-n2cnnc2)cc1 -58.8%
Cc1nc(S/C(=C/c2ccc(-c3ccc(Cl)cc3)o2)C(=O)O)n[nH]1 -88.7%
O=C(CCNS(=O)(=O)c1ccccc1C(F)(F)F)NNC(=O)c1csc(N2CCOCC2)n1 0.0741%
Cc1cc(C)cc(CC(Cc2nc3ccccc3[nH]2)c2nc3ccccc3[nH]2)c1 (stereo not drawn) -323%
CC(NC(=S)NC1CCC(C(C)(C)C)CC1)c1ccccc1 (stereo not drawn) -111%
O=C(NCCCN1CCOCC1)c1ccc2c(c1)N(Cc1ccc(Cl)cc1)C(=O)c1ccccc1S2=O (stereo not drawn) -47.5%
O=C(CN1CCN(C(=O)N2CCCCC2)CC1)Nc1ccc(F)cc1 -97.3%
NC(CO)C(=O)NNCc1ccc(O)c(O)c1O (stereo not drawn) -60.9%
CCOc1ccc(NC(=O)CSc2nncn2C)cc1 -83.5%
CCCOCC(O)CC(CC)C(=O)NNC(=S)Nc1ccccc1 (stereo not drawn) -138%

inhibition, active:
Cn1nnnc1N=N/C(=N/Nc1ccccc1)c1ccccc1 54.9%
COc1cccc(/C=N/Nc2nn3cnnc3c3ccccc23)c1O 40.4%
CCc1nnc(NC(=O)CSc2nnc(C)c(=O)n2N)s1 41.3%
Cc1ccc(NC(=O)C2CC(=O)Nc3nc4ccccc4n32)c(C)c1 (stereo not drawn) 38.4%
COc1cc(CN2CCC(n3nccc3NC(=O)CCCc3ccccc3)CC2)ccc1F 40.7%
O=c1c(O[C@@H]2O[C@H](CO)[C@@H](O)[C@H](O)[C@H]2O)c(-c2ccc(O)c(O)c2)oc2cc(O)cc(O)c12 48%
c1ccc(-c2nnc(CN3CCC4(CC3)OCCO4)o2)cc1 29.7%
CCCn1c(/C=C/c2ccccc2)nc2ccccc21 36.8%
Cc1cccc(NS(=O)(=O)c2cccc(C(=O)NNC(=O)c3ccccc3O)c2)c1 29.2%
CN1CCN(CCNC(=O)Cn2c(=O)c3cccn3c3ccc(F)cc32)CC1 35.4%
COc1ccccc1CCNC(=O)C1CCN(c2nnc(C)c3c(C)n(-c4ccc(C)cc4)nc23)CC1 30.8%
CC(C)(C)OC(=O)N1CCC(NC(=O)c2[nH]cnc2C(=O)Nc2ccon2)CC1 37%
COc1ccc(C=C2C(=O)c3ccccc3C2=O)cc1O 56.2%
CC(=O)CCc1ccc(Oc2nc(-c3cccnc3)nc3ccccc23)cc1 42%
COc1ccc(CC2CC(=O)N(c3ccc(C)cc3)C2=O)cc1 (stereo not drawn) 23.2%
O=C(NC(=S)NNC(=O)c1ccccc1O)c1ccc(F)cc1 62.4%
COC(=O)c1ccccc1-c1c2ccc(=N)cc-2oc2cc(N)ccc12 34.6%
COc1cc(/C=N\NS(=O)(=O)c2ccccc2)cc(OC)c1OC 30.7%
Cc1ccc(S(=O)(=O)NCCC(=O)NNC(=O)COc2ccc(Br)cc2)cc1C 41%
Cc1ccc(O)c(/C=N/NC(=O)c2[nH]ncc2Br)c1 23.2%
